bovine MsrA act – bovine methionine sulfoxide reductase A activation; purified bovine MsrA, absorbance read-out; activation, % at 10.6 µM; 0.3% of 360,000 active; in the data active = activation above about 7.5%;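 note: 0% = vehicle and 100% = reference activator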
rCAG RNA binder – r(CAG) repeat RNA binding | TO-PRO-1 dye displacement fluorescence | inhibition, % at 3 µM | 1.3% of 370,000 active | AID 651821;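 active = inhibition above the plate cutoff, the mean of all test compounds on that plate plus 3 SD, cut at about 35% in these data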;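 note: 0% = DMSO alone and 100% = 100 µM mitoxantrone as full dye displacement; higher means more dye released from RNA so lower well fluorescence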
sPLA2-III inh – Blocks human group III sPLA2 activity | Q9NZ20 | QFRET BODIPY PC-A2 liposome hydrolysis, fluorescence | inhibition, % at 12.2 µM | 0.56% of 370,000 active;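 active = inhibition above mean plus 3 SD of compounds lying within the high and low control bounds, cut at about 19% in these data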;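 note: 0% = median of test compound wells and 100% = no enzyme DMSO wells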
MsrA inh – inhibits bovine methionine sulfoxide reductase A | purified bovine MsrA, absorbance read-out | inhibition, % at 15.5 µM | 0.75% of 360,000 active | AID 651718; in the data active = inhibition above about 4.5%;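 note: 0% = vehicle wells with enzyme and 100% = reference inhibitor wells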
sPLA2 confirm – human GIII-sPLA2 inhibition, confirmation | shares compounds with sPLA2-III inh | recombinant hGIII-sPLA2, BODIPY PC-A2 QFRET fluorescence | inhibition, % at 12.2 µM | 34% of 2,000 active;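 active = mean inhibition across triplicates above the hit cutoff set in the earlier primary screen, cut at about 19% in these data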;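 note: 0% = enzyme with DMSO and 100% = DMSO wells lacking enzyme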
BODIPY interf – optically interferes with 535nm fluorescence in sPLA2 counter-screen. inhibition, % at 12.2 µM. 8.5% of 2,000 active. AID 743282. BODIPY FL product fluorescence interference, QFRET. shares compounds with sPLA2-III inh;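 active = average inhibition above the solvent-only control mean plus 3 SD, cut at about 6% in these data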;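 note: 0% = DMSO with substrate plus product and 100% = DMSO with substrate alone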
The depositor's hits bear a star; nt = no result shown. Sampled rows, rich in hits. Any-hit rate of the full collection: about 2.8%.

SMILES	bovine MsrA act	rCAG RNA binder	sPLA2-III inh	MsrA inh	sPLA2 confirm	BODIPY interf
Cc1cccc(NCN2C(=O)c3ccccc3C2=O)c1	-4	-3	3	1	nt	nt
COc1ccc(C(C)=O)cc1CSCCC(=O)O	-8	6	-2	-1	nt	nt
Cc1ccc(C(=O)C(OC(=O)CNS(=O)(=O)c2ccccc2)c2ccccc2)cc1 (stereo not drawn)	-3	7	-17	0	nt	nt
CC(=O)c1c(C)[nH]c(C(=O)CSc2nnc(-c3ccc(Cl)cc3)n2CC2CCCO2)c1C (stereo not drawn)	-7	7	-15	1	nt	nt
NC(=O)C1CCN(c2ccc([N+](=O)[O-])cc2Cl)CC1	-8	-3	4	1	nt	nt
CC(C)(C)c1ccccc1NC(=O)Nc1nc(C(N)c2ccccc2Cl)cs1 (stereo not drawn)	-10	12	20*	-1	10	-3
COC(=O)c1ccc(C)c(NC(=O)CCSc2ccc(C)cc2)c1	-2	-2	-8	0	nt	nt
COc1ccc(NS(=O)(=O)c2ccc(C)cc2)c([N+](=O)[O-])c1	-3	6	-9	2	nt	nt
COCCNC(=S)N/N=C(\C)c1ccccc1O	-5	0	43*	1	22*	2
Oc1c(C(Nc2nccs2)c2ccc(C(F)(F)F)cc2)ccc2cccnc12 (stereo not drawn)	-1	-4	40*	0	23*	-1
CCCNC(=O)c1ccc(OC)cc1OC	-13	5	3	-1	nt	nt
CCOc1ccc2c(c1)C(C)=CC(C)(C)N2S(=O)(=O)c1ccc(F)cc1	1	-8	0	0	nt	nt
CCOC(=O)c1cc2c(=O)n3ccccc3nc2n(CCCOC)c1=NC(=O)C(C)(C)C	-1	-1	6	-1	nt	nt
S=c1[nH]nc(C2CCCCC2)n1/N=C/c1ccc(Cl)cc1	-9	5	3	1	nt	nt
CCOC(=O)C1=C[C@@H](C)N(S(=O)(=O)c2ccc(C)cc2)[C@H]1c1ccccc1	0	2	-10	0	nt	nt
CC12CCC(C(=O)NCCCN3CCOCC3)(C(Br)C1=O)C2(C)C (stereo not drawn)	1	-2	21*	0	1	-1
CC1CCc2nc3sc4c(c3c(N)c2C1)CCCC4 (stereo not drawn)	1	9	20*	1	11	-5
CCn1ncc(Cl)c1C(=O)NC(C)c1ccccc1 (stereo not drawn)	-3	-6	21*	1	0	-6
CC1CC(C)(C)NC(=S)N1CCCC(=O)Nc1ccc(F)c(F)c1 (stereo not drawn)	-3	-6	9	0	nt	nt
Nc1nc2c(nnn2C2CC(O)C(CO)O2)c(=O)[nH]1 (stereo not drawn)	0	2	8	-2	nt	nt
Cc1cc(N2C(=O)C(O)=C(C(=O)c3ccco3)C2c2ccc([N+](=O)[O-])cc2)no1 (stereo not drawn)	-12	13	-6	2	nt	nt
Cc1ccc(S(=O)(=O)Nc2ccc3c(c2)nc(CN2CCCC2)n3C)cc1	-4	6	-3	0	nt	nt
CC(C)C(N)c1csc(Nc2ccc(C(=O)c3ccccc3)cc2)n1 (stereo not drawn)	-3	14	22*	1	6	-18
CC1S/C(=N/N=C/c2ccco2)NC1=O (stereo not drawn)	-12	2	8	4	nt	nt
COc1cc([N+](=O)[O-])c(C(=O)N2CCOCC2)c([N+](=O)[O-])c1	-2	-3	20*	1	5	0
SMILES	bovine MsrA act	rCAG RNA binder	sPLA2-III inh	MsrA inh	sPLA2 confirm	BODIPY interf
COc1ccc(CN2CCc3c([nH]c4ccccc34)C2)cc1Br	-2	-2	27*	0	8	-6
O=C(O)c1ccc(N2C(=O)CC(N3CCN(c4cccc(C(F)(F)F)c4)CC3)C2=O)cc1 (stereo not drawn)	0	8	21*	0	2	-2
COc1ccc(C2CC(=O)N3CN(Cc4ccco4)CSC3=C2C#N)cc1 (stereo not drawn)	-2	28	-11	1	nt	nt
COC(=O)c1cccc(/C=N/NC(N)=S)c1O	-5	2	21*	4	20*	-1
COc1ccc(-c2sc3ccccc3c2/C=C/c2ccc(N)cc2)cc1	-5	7	22*	3	28*	13*
Cc1nnc(N/N=C/c2ccc(-c3ccc(Br)cc3)o2)n1N	2	6	-4	2	nt	nt
O=[N+]([O-])c1cc(S(=O)(=O)Nc2ccc(Cl)cc2)ccc1N/N=C/c1ccncc1	-5	4	-3	1	nt	nt
O=C(CCNS(=O)(=O)c1ccc2nsnc2c1)N1CCN(c2ccncc2)CC1	-1	1	9	0	nt	nt
CCc1cccc(NC(=O)Cn2cc3c(n2)CCCC3)c1	7	3	0	1	nt	nt
O=C1COc2ccc(C(=O)COC(=O)CCCOc3ccccc3)cc2N1	-5	1	-8	-1	nt	nt
O=C(Nc1ccccc1)c1cn(CCBr)cn1	-3	-4	20*	0	6	-6
O=Cc1ccc(OC(=O)c2cc(Cl)nc3ccccc23)cc1	-14	1	-2	2	nt	nt
